Source: PubChem BioAssay (NCI)
Compounds without any hit were thinned out: in the full panel of roughly 79,000, 15% have a hit. Values without a mark were called inactive. The source made the active and inactive calls. Cut-off read from the data, not from the text of the source: active = growth inhibition above about 70%; inactive = the rest.

Assay: NCI Yeast Anticancer Drug Screen. Data for the mec2-1 strain (AID 157)
Conditions: S. cerevisiae mec2-1 strain, at 50.0 µM, stronger effect = higher value
Summary of the method: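 Test agents were screened against the mec2-1 yeast strain, with defined DNA repair or cell cycle alteration. Growth was scored as inhibition against vehicle-only controls.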

Row | SMILES | growth inhibition
1 | N#Cc1c(SCc2ccc(Cl)cc2)nsc1Nc1ccc(Cl)cc1 | 88% (active)
2 | CC(CO)(Nc1ccc([N+](=O)[O-])cc1[N+](=O)[O-])C(=O)O (stereo not given) | 99% (active)
3 | O=[N+]([O-])/C(C(Cl)=C(Cl)Cl)=C(/Nc1ccccc1)Sc1ccccc1 | 70.2% (active)
4 | CC(SCc1ccccc1)C(=O)O (stereo not given) | -29.8%
5 | O=C1C2(Cl)C(Cl)=C(Cl)C1(Cl)C1(Cl)C(Cl)=C(Cl)C(=O)C21Cl (stereo not given) | 54.2%
6 | O=C(CNC(=O)c1ccccc1)Oc1c(Cl)c(Cl)c(Cl)c(Cl)c1Cl | 74.8% (active)
7 | CN(C)c1nc(NNS(=O)(=O)c2ccc(N)cc2)nc(N(C)C)n1 | 7.55%
8 | CC1(C(Cl)(Cl)Cl)C=CC(O)(C#CC2(O)C=CC(C)(C(Cl)(Cl)Cl)C=C2)C=C1 (stereo not given) | 98.2% (active)
9 | COCCN1C(=O)C2c3[nH]c4ccccc4c3C3CCC(C(C)(C)C)CC3C2C1=O (stereo not given) | 96% (active)
10 | Cc1nc(N)sc1N=Nc1cccc(Cl)c1Cl | 50.4%
11 | ClC1=C(Cl)C2c3ccccc3C1c1ccccc12 | 76.2% (active)
12 | C=C/C=C/CC=C | 1.2%
13 | C/C(=N\NC(=S)NCc1ccccc1)c1nccnc1C | 89% (active)
14 | COC(=O)c1cc(OC)c(OC)c(OC)c1 | -0.5%
15 | Nc1nc2c(ccc3ccccc32)s1 | 50.6%
16 | N=C(N)c1ccc(N=Nc2cc(/C=C/c3ccccc3)ccc2O)cc1 | 99% (active)
17 | O=C1NC(=O)N(c2ccc([N+](=O)[O-])cc2)C1=O | 1.1%
18 | O=C(Nc1cc(Cl)cc(Cl)c1)OCCCl | 93% (active)
19 | Cc1[nH]nc(-c2ccon2)c1N=O | 28.8%
20 | O=C(O)CCC(=O)c1ccc(C2CCCC2)c2ccccc12 | 78.8% (active)

Row | SMILES | growth inhibition
21 | CC12CC(Br)(Br)C(=O)C3C1CCCC32 | 41%
22 | O=[N+]([O-])c1ccc(NSc2ccccc2)cc1 | 92.5% (active)
23 | CCC1CCC(CC)C1=O (stereo not given) | 93.9% (active)
24 | Cc1cc(C(C)(CC(C)C)c2ccc(O)c(C)c2)ccc1O | 93% (active)
25 | N#CC1C(=O)SC2c3ccccc3C(=O)c3ccccc3C12 (stereo not given) | 0.05%
26 | COc1ccc(C2C3=C(CCCC3=O)Oc3cc4c(cc32)OCO4)cc1 (stereo not given) | 96.7% (active)
27 | CCC(c1cccc(O)c1)C(CC)c1cccc(O)c1 (stereo not given) | 60.9%
28 | CCCCCCCCCCCC1C(C#N)C(=O)NC(=O)C1C#N (stereo not given) | 5.4%
29 | O=C(NNC(=O)c1cccc(C(=O)NNC(=O)c2ccc(Cl)c(Cl)c2)n1)c1ccc(Cl)c(Cl)c1 | 45.8%
30 | CCOC(=O)CCC(NC(=O)c1ccc(NC(OC)c2nc3cc(C(F)(F)F)ccc3nc2-c2ccccc2)cc1)C(=O)OCC (stereo not given) | 93.2% (active)
31 | CCOC(=O)c1c(C)[nH]c(CO)c1C | 38%
32 | S=C(NC(=S)Nc1ccc(Cl)cc1)Nc1ccc(Cl)cc1 | 61.9%
33 | O=S(=O)(c1ccc(OCC(O)COc2ccc(S(=O)(=O)c3ccc(OCC4CO4)cc3)cc2)cc1)c1ccc(OCC2CO2)cc1 (stereo not given) | 37.2%
34 | C=C(C)C(=O)OC1CC2=CC(CC3(C)OC3C3OC(=O)C(=C)C13)OC2=O (stereo not given) | 87% (active)
35 | c1ccc2c(c1)C[n+]1ccc3ccccc3c1-c1c3ccccc3cc[n+]1C2 | 13.4%
36 | CCN(CC)CCOC(=O)Cc1cccc2c(=O)cc(-c3cccs3)oc12 | -9.35%
37 | C=C1C(=O)OC2C/C(C)=C/CC/C(C)=C/CCC3(COC(C)=O)OC3CC12 (stereo not given) | 94.2% (active)
38 | CN1C=CC(C(O)(c2ccccc2)c2ccccc2)CC1 (stereo not given) | 19.3%
39 | OCc1cccc2c1Oc1ccccc1S2 | -25.4%
40 | COC(=O)c1[nH]c(=O)c(C#N)c(C(=O)OC)c1C(=O)c1ccc(Cl)c(Cl)c1 | 73% (active)
